Reference: PubChem BioAssay (NCATS)
Results filed as inconclusive are left out. A call without a number means that no potency is given here. Activity calls are given as the source filed them. Unless noted, the call rests on the fitted dose curve; in most records, active means well fitted curve in the direction sought with a large enough effect; inconclusive means small, poorly fitted or top-dose-only effect, or another doubt; inactive means no such curve, though single readings can be large; an effect the other way counts as inactive or inconclusive.

Legend:
[1] = Primary qHTS for inhibitors of nuclear receptor binding SET domain protein 2 (NSD2) in an RCH-ACV wild type WT cells (2C) (AID 1645877); further: nearly all actives have a fitted effect of over 70% in size; further: potency means the concentration at half of the fitted maximal effect
[2] = target: Catechol O-methyltransferase (Homo sapiens) (UniProt P21964); assay: Confirmatory Screen for Target Class Profiling of Small Molecule Inhibitors of Methyltransferases (AID 1745852; calls by dose curve; further: potency means the concentration at half of the fitted maximal effect); conditions: MTase-Glo luminescence, SAH detection, recombinant enzyme; measured here: COMT max response; stronger effect = lower value
[3] = target: Guanidinoacetate N-methyltransferase (Homo sapiens) (UniProt Q14353); assay: as above; conditions: activity change, negative = inhibition: at 57.3 µM (top of the series) unless noted
[4] = target: Nicotinamide N-methyltransferase (Homo sapiens) (UniProt P40261); assay: as above; conditions: MTase-Glo luminescence, SAH detection, recombinant enzyme; measured here: NNMT max response; stronger effect = lower value
[5] = target: Phenylethanolamine N-methyltransferase (Homo sapiens) (UniProt P11086); assay: as above; conditions: MTase-Glo luminescence, SAH detection, recombinant enzyme; measured here: PNMT max response; stronger effect = lower value
[6] = target: Glutathione peroxidase 1 (Homo sapiens) (UniProt P07203); assay: Primary qHTS Assay for Inhibitors of Recombinant Selenoprotein Glutathione Peroxidase 1 (GPX1) (AID 1845191); further: nearly all actives have a fitted effect of over 65% in size
Outline: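 10 nM GPX1 + cpd, 30 min RT; start w/ 1 mM GSH, 0.5 mM cumene hydroperoxide, 0.5 mM NADPH, 100 nM GR, 0.01% BSA; buffer 50 mM Tris-HCl pH 7.5, 2 mM EDTA, 150 mM NaCl; Fl 340/450, 0 & 15 min.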

[7] = target: Phospholipid hydroperoxide glutathione peroxidase GPX4 (Homo sapiens) (UniProt P36969); assay: Primary qHTS Assay for Inhibitors of Recombinant Selenoprotein Glutathione Peroxidase 4 (GPX4) (AID 1845192); further: nearly all actives have a fitted effect of over 65% in size
Outline: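 NADPH consumption, followed by fluorescence at 340/450 nm between 0 and 15 min, reports GPX4 activity via coupled glutathione reductase (100 nM). Enzyme 200 nM was pre-exposed to compound 30 min; 0.5 mM cumene hydroperoxide and 1 mM GSH served as substrates.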

[8] = target: Luciferin 4-monooxygenase (Photinus pyralis) (UniProt P08659); assay: Primary firefly luciferase (FLuc) qHTS assay for identification of artifact compounds. (AID 1845220); further: nearly all actives have a fitted effect of over 60% in size
Outline: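 Compounds sat 15 min at room temperature with 10 uM luciferin and 10 uM ATP (pH 7.6 Tris acetate). Firefly luciferase (10 nM final) was then added, and luminescence was read 5 min later. Data normalized to no-enzyme and DMSO controls were Hill-fitted.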

[9] = Primary fluorescence-based thiol-reactive (MSTI) qHTS assay for identification of artifact compounds. (AID 1845221); further: nearly all actives have a fitted effect of over 65% in size; further: potency means the concentration at half of the fitted maximal effect
Outline: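 One-hour, room-temperature, dark incubation of compound with 4 uM MSTI in PBS (pH 7.4, 2% DMSO) precedes a fluorescence read at 525 nm excitation, 598 nm emission; Hill-equation fitting yields concentration-response values.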

[10] = system: Nanoluciferase (engineered Oplophorus gracilirostris luciferase); assay: Primary Nanoluciferase (NLuc) qHTS assay for identification of artifact compounds. (AID 1845222)
Outline: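 Luminescence from secreted NLuc (filtered, 1:55-diluted S16 cell medium) read 5 min after Nano-Glo substrate; compounds preincubated 15 min, RT. Hill fits of inhibition normalized to DMSO and no-enzyme.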

[11] = Primary redox qHTS assay for identification of artifact compounds. (AID 1845223)
Outline: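 Amplex Red (25 uM) and HRP (250 mU/mL) in HBSS, with compounds for 15 min, then 250 uM DTT for 30 min, room temperature, dark. Fluorescence 525/598 nm read; normalized to DMSO and 10 uM DA3003; Hill fit.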

[12] = Viability counterscreen for antagonist of constitutive androstane receptor (CAR) against the NCATS DSHEA and TCM libraries (AID 1794837);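 further: compound exposure lasted 24 h before viability reading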
Outline: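 Counterscreen performed in a 1536-well qHTS format using HepG2-CYP2B6-hCAR cells; samples titrated in the presence of 48 uM CITCO, with viability measured fluorometrically (405/540 nm) after 24 h.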

[13] = Viability counterscreen for agonist of constitutive androstane receptor (CAR) against the NCATS DSHEA and TCM libraries (AID 1794838);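 further: cells exposed to compound for 24 h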
Outline: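 Multiplexed counterscreen: after 24 h compound exposure with 0.75 uM PK11195, HepG2-CYP2B6-hCAR viability was quantified fluorimetrically (CellTiter-Fluor, 405/540 nm) prior to the ONE-Glo luciferase read.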

[14] = target: Nuclear receptor subfamily 1 group I member 3 (Homo sapiens) (UniProt Q14994); assay: Primary qHTS for agonist of constitutive androstane receptor (CAR) against the NCATS DSHEA and TCM libraries (AID 1794839);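 further: HepG2 cells expressing human CAR with a CYP2B6 reporter plus PK11195 antagonist; luciferase reporter luminescence read with ONE-Glo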
Outline: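 Concentration–response screen in HepG2-CYP2B6-hCAR cells under 0.75 µM PK11195; 24 h exposure; luminescent reporter signal with multiplexed fluorescent viability.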

[15] = HepG2 viability counterscreen (readout 2: ATP content) against the NCATS DSHEA and TCM libraries (AID 1794840);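 further: HepG2 cells exposed to substances for about 24 h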
Outline: (§1)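 After HepG2 cells attach for ~4 h, substances are added and incubated ~24 h at 37C, 5% CO2. GF-AFC fluorescence then CellTiter-Glo luminescence give protease and ATP readouts.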

[16] = HepG2 viability counterscreen (readout 1: protease activity) against the NCATS DSHEA and TCM libraries (AID 1794841);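 further: cells exposed to compounds for about 24 h before the protease read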
Outline: as §1

[17] = target: Cytochrome P450 3A4 (Homo sapiens) (UniProt P08684); assay: qHTS for inhibitors of CYP3A4 against the NCATS DSHEA and TCM libraries (AID 1919971);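 further: inhibition lowers luminescence from luciferin made by CYP3A4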
Outline: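 Luminescent P450-Glo format: compounds preincubated 15 min with enzyme and luciferin substrate, reaction run 30-45 min after NADPH regeneration solution. Intraplate controls: ketoconazole for CYP3A4 and CYP2C19, sulfaphenazole for CYP2C9.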

[18] = target: Cytochrome P450 2D6 (Homo sapiens) (UniProt P10635); assay: qHTS for inhibitors of CYP2D6 against the NCATS DSHEA and TCM libraries (AID 1919972)
Outline: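 Luminescent P450-Glo read-out of CYP2D6 turnover of a luciferin substrate after NADPH-driven reaction of 30-45 min at room temperature. Compounds were first preincubated 15 min with enzyme at titrated concentrations; quinidine was the intraplate control.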

Chain of Phenylethanolamine N-methyltransferase (Homo sapiens) (P11086 whole entry, looked up): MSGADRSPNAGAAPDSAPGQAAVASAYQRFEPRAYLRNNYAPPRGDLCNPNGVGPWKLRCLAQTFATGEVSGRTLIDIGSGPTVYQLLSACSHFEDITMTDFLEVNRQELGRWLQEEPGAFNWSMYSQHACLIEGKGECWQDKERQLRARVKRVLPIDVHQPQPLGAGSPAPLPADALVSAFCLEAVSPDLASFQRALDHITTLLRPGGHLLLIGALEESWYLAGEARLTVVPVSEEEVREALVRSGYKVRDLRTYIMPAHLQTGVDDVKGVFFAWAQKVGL
Chain of Catechol O-methyltransferase (Homo sapiens) (P21964 whole entry, looked up): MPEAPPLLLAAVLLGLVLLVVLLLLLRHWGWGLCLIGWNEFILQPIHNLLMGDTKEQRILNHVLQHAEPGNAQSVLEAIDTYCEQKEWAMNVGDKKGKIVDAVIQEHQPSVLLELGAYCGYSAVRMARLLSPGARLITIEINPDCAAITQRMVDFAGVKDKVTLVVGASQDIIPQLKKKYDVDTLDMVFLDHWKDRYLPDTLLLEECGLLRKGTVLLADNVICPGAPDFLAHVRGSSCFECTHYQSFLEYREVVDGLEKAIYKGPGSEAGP
Chain of Nicotinamide N-methyltransferase (Homo sapiens) (P40261 whole entry, looked up): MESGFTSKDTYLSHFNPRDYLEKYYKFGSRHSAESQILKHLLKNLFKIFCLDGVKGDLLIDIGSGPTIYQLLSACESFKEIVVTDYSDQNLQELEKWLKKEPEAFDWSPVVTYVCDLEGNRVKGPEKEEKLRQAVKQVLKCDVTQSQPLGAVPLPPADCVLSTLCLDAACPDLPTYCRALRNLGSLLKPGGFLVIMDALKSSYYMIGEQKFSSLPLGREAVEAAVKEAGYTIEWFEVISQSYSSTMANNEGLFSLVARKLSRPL
Chain of Phospholipid hydroperoxide glutathione peroxidase GPX4 (Homo sapiens) (P36969 whole entry, looked up): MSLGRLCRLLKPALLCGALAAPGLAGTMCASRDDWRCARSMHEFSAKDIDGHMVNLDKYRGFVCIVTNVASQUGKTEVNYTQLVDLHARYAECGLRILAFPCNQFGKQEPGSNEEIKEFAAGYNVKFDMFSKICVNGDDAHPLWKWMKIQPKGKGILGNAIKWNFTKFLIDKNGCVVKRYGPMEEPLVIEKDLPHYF
Chain of Glutathione peroxidase 1 (Homo sapiens) (P07203 whole entry, looked up): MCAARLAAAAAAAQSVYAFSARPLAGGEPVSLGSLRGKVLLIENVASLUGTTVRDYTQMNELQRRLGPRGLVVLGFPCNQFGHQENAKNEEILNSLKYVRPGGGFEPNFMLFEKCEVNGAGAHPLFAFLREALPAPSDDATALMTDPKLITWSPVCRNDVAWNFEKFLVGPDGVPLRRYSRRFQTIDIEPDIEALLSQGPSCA
Chain of Nuclear receptor subfamily 1 group I member 3 (Homo sapiens) (Q14994 whole entry, looked up): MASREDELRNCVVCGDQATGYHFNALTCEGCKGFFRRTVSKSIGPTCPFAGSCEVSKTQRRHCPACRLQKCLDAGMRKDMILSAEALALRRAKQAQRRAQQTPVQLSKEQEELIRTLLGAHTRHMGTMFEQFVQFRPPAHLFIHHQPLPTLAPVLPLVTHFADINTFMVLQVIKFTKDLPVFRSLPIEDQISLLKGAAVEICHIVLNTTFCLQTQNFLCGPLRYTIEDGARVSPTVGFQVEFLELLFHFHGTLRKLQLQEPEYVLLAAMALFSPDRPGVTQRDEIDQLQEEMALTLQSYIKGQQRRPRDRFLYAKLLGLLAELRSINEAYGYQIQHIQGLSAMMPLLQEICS
Chain of Cytochrome P450 2D6 (Homo sapiens) (P10635 whole entry, looked up): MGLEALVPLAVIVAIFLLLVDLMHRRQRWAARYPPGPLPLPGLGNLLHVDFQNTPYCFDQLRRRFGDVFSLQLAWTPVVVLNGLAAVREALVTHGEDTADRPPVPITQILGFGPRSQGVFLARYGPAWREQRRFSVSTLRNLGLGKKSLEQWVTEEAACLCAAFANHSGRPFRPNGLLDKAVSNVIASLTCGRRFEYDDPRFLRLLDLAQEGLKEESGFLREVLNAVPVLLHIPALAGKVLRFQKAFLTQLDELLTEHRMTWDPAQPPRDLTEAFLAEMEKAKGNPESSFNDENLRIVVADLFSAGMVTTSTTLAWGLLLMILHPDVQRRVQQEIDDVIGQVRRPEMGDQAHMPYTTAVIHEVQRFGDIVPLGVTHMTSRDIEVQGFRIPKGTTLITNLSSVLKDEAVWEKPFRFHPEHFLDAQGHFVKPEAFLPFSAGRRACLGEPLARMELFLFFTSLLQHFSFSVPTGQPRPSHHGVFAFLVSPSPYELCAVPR
Chain of Cytochrome P450 3A4 (Homo sapiens) (P08684 whole entry, looked up): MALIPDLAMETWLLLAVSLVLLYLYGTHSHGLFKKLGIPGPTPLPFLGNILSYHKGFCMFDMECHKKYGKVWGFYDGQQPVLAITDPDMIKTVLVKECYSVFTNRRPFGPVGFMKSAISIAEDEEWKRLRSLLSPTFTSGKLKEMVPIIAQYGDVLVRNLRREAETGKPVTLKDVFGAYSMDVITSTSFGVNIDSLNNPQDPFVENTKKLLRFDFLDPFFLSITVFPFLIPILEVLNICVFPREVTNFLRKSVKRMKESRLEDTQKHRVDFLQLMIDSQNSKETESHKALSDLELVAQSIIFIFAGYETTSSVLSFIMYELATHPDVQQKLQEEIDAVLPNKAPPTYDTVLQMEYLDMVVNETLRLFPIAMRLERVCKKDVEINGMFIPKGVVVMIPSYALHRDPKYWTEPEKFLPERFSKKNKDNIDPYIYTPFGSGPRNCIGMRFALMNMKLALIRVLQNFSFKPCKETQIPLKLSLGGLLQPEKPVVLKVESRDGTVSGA

Row | SMILES | Potency [1] | activity [2] [%] | Potency [3] | activity [4] [%] | activity [5] [%] | Potency [6] | Potency [7] | Potency [8] | Potency [9] | Potency [10] | Potency [11] | activity change, negative = inhibition [3] | outcome [12] | outcome [13] | outcome [14] | outcome [15] | outcome [16] | outcome [17] | outcome [18]
1 | COc1cc(C(=O)NC2CCN(C)CC2)ccc1Nc1ncc2c(n1)N(C1CCCC1)CC(F)(F)C(=O)N2C | 0.0325 µM (active) | -24 | 27.1 µM (active) | -23.8 | -20.9 | inactive | inactive | inactive | inactive | inactive | inactive | – | – | – | – | – | – | – | –
2 | CN(C)C/C=C/C(=O)Nc1cccc(C(=O)Nc2ccc(Nc3nccc(-c4cccnc4)n3)cc2)c1 | 0.578 µM (active) | -2.53 | – | -7.5 | 1.39 | inactive | inactive | inactive | inactive | inactive | inactive | 0.0986% | – | – | – | – | – | – | –
3 | CC1(C)CC[C@]2(C(=O)O[C@@H]3O[C@H](CO)[C@@H](O)[C@H](O)[C@H]3O)CC[C@]3(C)C(=CCC4[C@@]5(C)C[C@@H](O)[C@H](O)[C@@](C)(CO)C5CC[C@]43C)C2[C@@H]1O (stereo partly drawn) | inactive | -79.9 | – | -4 | -1.38 | inactive | inactive | inactive | 3.16 µM (active) | inactive | inactive | -0.535% [at 19.1 µM] | – | – | – | – | – | – | –
4 | CC(C)=CCC(O)/C(C)=C/CO[C@@H]1O[C@H](CO)[C@@H](O)[C@H](O)[C@H]1O (stereo partly drawn) | inactive | -52 | – | 0 | 5.19 | inactive | inactive | inactive | inactive | inactive | inactive | 0% | inactive | inactive | inactive | inactive | inactive | inactive | inactive
5 | Cc1c[nH]c2nccc(Oc3c(F)cc(Nc4cc(Cl)nc(N)n4)cc3F)c12 | 0.731 µM (active) | -14.6 | – | -27.7 | -3.98 | inactive | inactive | inactive | inactive | inactive | inactive | 0% | – | – | – | – | – | – | –
6 | C=C1C(=O)OC2C1CCC(=C)C1CC(OC(C)=O)C(=C)C12 (stereo not drawn) | 3.25 µM (active) | -65.1 | – | -9.15 | -8.53 | inactive | inactive | inactive | 18.9 µM (active) | inactive | – | -10.4% | – | – | – | – | – | – | –
7 | COc1cc2ncnc(Nc3ccc(F)c(Cl)c3)c2cc1NC(=O)/C=C/CN1CCCCC1 | 3.32 µM (active) | -45.2 | 24.1 µM (active) | -36.6 | -39.3 | inactive | inactive | inactive | inactive | inactive | inactive | – | – | – | – | – | – | – | –
